Test results from the supplement of paper PMC13380429.

System: Vero E6 infected with SARS-CoV-2
Test: inhibition of SARS-CoV-2 cytopathic effect; higher = more antiviral protection, active = above 15
Conditions: 48 h

Measured: inhibition of SARS-CoV-2 cytopathic effect

O=C(O)/C=C/c1ccc(O)cc1 [naringeninic-acid]
inactive: 1 nM 1.32% | 8.33 nM -1.82% | 100 nM -12% | 833.33 nM -0.34% | 10000 nM -0.09%

Nc1cc(N2CCCCC2)nc(N)[n+]1[O-] [minoxidil]
inactive: 1 nM 0.37% | 8.33 nM 0.28% | 100 nM -0.2% | 833.33 nM 1.1% | 10000 nM -0.33%

C/C(=N\NC(=S)N1CCC1)c1ccccn1
inactive: 1 nM 0.2% | 8.33 nM 0.91% | 100 nM 2.65% | 833.33 nM -1.1%
active: 10000 nM 20.1%

COc1cc(OC)cc(N(CCNC(C)C)c2ccc3ncc(-c4cnn(C)c4)nc3c2)c1 [erdafitinib]
inactive: 1 nM 1.71% | 8.33 nM -0.38% | 100 nM 0.68% | 833.33 nM -1.43% | 10000 nM 11.7%

COc1ccc2[nH]c([S+]([O-])Cc3ncc(C)c(OC)c3C)nc2c1 (stereo not given) [omeprazole]
inactive: 1 nM 0.48% | 8.33 nM 2.24% | 100 nM 1.08% | 833.33 nM 3.07% | 10000 nM 1.79%

CCn1c(=O)[nH]c2ccccc21
inactive: 1 nM -3.62% | 8.33 nM -3.46% | 100 nM -3.83% | 833.33 nM -3.63% | 10000 nM -3.51%

CCN1CCN(c2cc(-c3ccc(F)cc3)c3c(n2)CCCCCC3)CC1 [blonanserin]
inactive: 1 nM 3.34% | 8.33 nM 2.25% | 100 nM -2.9% | 833.33 nM -0.44% | 10000 nM -3.59%

COc1c(C)c(C(=O)c2ccc(N)c(C(=O)O)c2)n2ccccc12
inactive: 1 nM -2.54% | 8.33 nM 1.8% | 100 nM 0.21% | 833.33 nM -1.06% | 10000 nM -1.34%

Nc1nc2c(ncn2[C@@H]2O[C@H](CO)[C@@H](O)[C@H]2O)c(=O)[nH]1 [guanosine]
inactive: 1 nM -3.19% | 8.33 nM -0.4% | 100 nM -0.7% | 833.33 nM -1.53% | 10000 nM 0.09%

O=[N+]([O-])c1nccn1CC(O)CN1CCCCC1 (stereo not given) [pimonidazole]
inactive: 1 nM 0.08% | 8.33 nM 0.87% | 100 nM 1.45% | 833.33 nM 2.08% | 10000 nM -0.59%

CC(=O)[C@H]1CC[C@H]2[C@@H]3CC[C@H]4C[C@H](O)CC[C@]4(C)[C@H]3CC[C@]12C [allopregnanolone]
inactive: 1 nM 0.625% | 8.33 nM 0.465% | 100 nM -0.195% | 833.33 nM 0.8% | 10000 nM -0.82%

O=C(O)C1=CCCN(CCOC(c2ccc(C(F)(F)F)cc2)c2ccc(C(F)(F)F)cc2)C1
inactive: 1 nM 0.02% | 8.33 nM 0.95% | 100 nM -2.81% | 833.33 nM 1.77% | 10000 nM 0.32%

CC(C)C[C@H](NC(=O)CNC(=O)[C@H](Cc1ccc(O)cc1)NC(=O)[C@H](CO)NC(=O)[C@H](Cc1c[nH]c2ccccc12)NC(=O)[C@H](Cc1cnc[nH]1)NC(=O)[C@@H]1CCC(=O)N1)C(=O)N[C@@H](CCCNC(=N)N)C(=O)N1CCC[C@H]1C(=O)NCC(N)=O [gonadorelin]
inactive: 1 nM -1.95% | 8.33 nM -2.66% | 100 nM 0.47% | 833.33 nM -1.19% | 10000 nM 1.93%

Cc1cc(C)cc(C(=O)NOCCCCCC(=O)NO)c1
inactive: 1 nM 2.07% | 8.33 nM -0.95% | 100 nM -1.04% | 833.33 nM -9.5% | 10000 nM -23.1%

COC(=O)/C=C/C(=O)N[C@@H]1CC[C@@]2(O)[C@H]3Cc4ccc(O)c5c4[C@@]2(CCN3CC2CC2)[C@H]1O5 [beta-funaltrexamine]
inactive: 1 nM -1.34% | 8.33 nM 1.21% | 100 nM -0.8% | 833.33 nM 1.68% | 10000 nM 6.01%

C#Cc1cccc(Nc2ncnc3cc(OC)c(OCCCCCCC(=O)NO)cc23)c1
inactive: 1 nM 1.1% | 8.33 nM 5.38% | 100 nM -0.94% | 833.33 nM -6.89% | 10000 nM -28%

O=c1c(-c2ccc(O)cc2)coc2cc(O)cc(O)c12 [genistein]
inactive: 1 nM -1.79% | 8.33 nM 1.66% | 100 nM 2.02% | 833.33 nM 3.3% | 10000 nM -1.82%

CCCCCCCCCCCCCCSCC(=O)O [tetradecylthioacetic-acid]
inactive: 1 nM 0.56% | 8.33 nM 0.01% | 100 nM -2.65% | 833.33 nM -4.9% | 10000 nM 1.48%

NC(=O)CCCCn1ccc(/N=C(\N)NCC(F)(F)F)n1
inactive: 1 nM 0.43% | 8.33 nM 2.16% | 100 nM -1.98% | 833.33 nM 0.05% | 10000 nM -0.82%

C=CC(=O)Nc1cc(Nc2nccc(-c3cn(C)c4ccccc34)n2)c(OC)cc1N(C)CCN(C)C [osimertinib]
inactive: 1 nM 1.08% | 8.33 nM 0.08% | 100 nM -5.65% | 833.33 nM -10.8% | 10000 nM -16.5%
